Measured values reported in PubChem BioAssay (NCATS).
Records with an inconclusive call do not appear. Active and inactive are the calls of the source. Unless noted, the call rests on the fitted dose curve.

Key:
[1] = molecular target: Bile acid receptor (Homo sapiens) (UniProt Q96RI1); experiment: qHTS assay for small molecule antagonists of farnesoid X receptor signaling (AID 588526); further: potency means the concentration at half of the fitted maximal effect
In short: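 Concentration-response titrations were fitted to the Hill equation for half-maximal inhibition and maximal response, with data normalised to 50 uM chenodeoxycholic acid and DMSO control wells. Cells: FXR-UAS-bla HEK293T, dialyzed FBS.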

[2] = molecular target: Bile acid receptor (Homo sapiens) (UniProt Q96RI1); experiment: qHTS assay for small molecule agonists of farnesoid X receptor signaling (AID 588527); details: HEK293T FXR-UAS-bla, beta-lactamase ratio, 16 h; activation: stronger effect = higher value;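 further: series mostly up to about 77 µM; 0% = vehicle basal and 100% = reference agonist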
In short: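 FXR-UAS-bla HEK293T, 10% dialyzed FBS; cpds up to 92 uM titration, 16 h 37 C; CCF4 dye 2 h RT; fluorescence. Normalized to chenodeoxycholic acid 100 uM (100%) and DMSO (0%); Hill fit gives EC50, efficacy.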

[3] = qHTS assay for small molecule antagonists of peroxisome proliferator-activated receptor delta signaling (AID 588535; active means well fitted inhibition curve with a large enough effect in the signal ratio, with a control signal flat, not every such curve was filed as active; the % refers to the signal ratio;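 on max response: cells co-treated with a PPAR-delta agonist as stimulator during compound exposure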); details: HEK293T PPARd-UAS-bla, beta-lactamase FRET ratio, 18 h; 460 nm channel
In short: (§1)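 Reporter: UAS-bla under PPAR-delta response element, HEK293T host. Medium: 2% charcoal/dextran FBS. Dosing: titration, 18 hrs, 37 C. Detection: CCF4, 2 hrs RT, 405 ex/460 and 530 em.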

[4] = molecular target: Peroxisome proliferator-activated receptor delta (Homo sapiens) (UniProt Q03181); experiment: as above
Sequence of Peroxisome proliferator-activated receptor delta (Homo sapiens) (Q03181 whole entry, looked up): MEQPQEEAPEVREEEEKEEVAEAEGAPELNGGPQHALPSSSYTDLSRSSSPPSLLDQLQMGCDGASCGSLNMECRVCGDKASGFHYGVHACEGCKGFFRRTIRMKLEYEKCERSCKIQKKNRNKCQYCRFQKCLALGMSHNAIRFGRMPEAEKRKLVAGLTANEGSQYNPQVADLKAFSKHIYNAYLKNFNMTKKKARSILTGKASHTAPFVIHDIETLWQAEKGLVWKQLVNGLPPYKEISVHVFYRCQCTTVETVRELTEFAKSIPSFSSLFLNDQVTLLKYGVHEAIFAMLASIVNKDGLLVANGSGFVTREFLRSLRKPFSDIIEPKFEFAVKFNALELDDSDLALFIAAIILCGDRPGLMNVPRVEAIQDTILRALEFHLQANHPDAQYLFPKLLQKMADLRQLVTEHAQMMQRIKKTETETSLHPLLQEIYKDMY
In short: as §1

[5] = molecular target: Thyroid hormone receptor beta (Homo sapiens) (UniProt P10828); experiment: qHTS assay for small molecule agonists of thyroid hormone receptor beta signaling (AID 588545);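 further: 0% = DMSO only and 100% = 10 nM T3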
Sequence of Thyroid hormone receptor beta (Homo sapiens) (P10828 whole entry, looked up): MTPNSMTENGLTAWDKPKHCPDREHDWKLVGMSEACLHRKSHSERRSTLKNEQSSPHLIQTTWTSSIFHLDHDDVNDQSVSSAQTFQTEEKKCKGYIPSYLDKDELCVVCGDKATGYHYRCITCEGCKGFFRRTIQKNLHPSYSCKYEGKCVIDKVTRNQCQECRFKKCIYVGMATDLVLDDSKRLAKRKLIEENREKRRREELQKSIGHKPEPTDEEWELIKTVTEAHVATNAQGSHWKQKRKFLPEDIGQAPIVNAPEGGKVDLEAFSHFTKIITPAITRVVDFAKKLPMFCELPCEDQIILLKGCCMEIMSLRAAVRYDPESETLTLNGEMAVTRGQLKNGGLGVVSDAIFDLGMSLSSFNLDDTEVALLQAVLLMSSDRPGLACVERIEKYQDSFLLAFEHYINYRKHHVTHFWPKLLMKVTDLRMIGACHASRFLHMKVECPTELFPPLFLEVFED
In short: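 TR-UAS-bla GripTite HEK 293 cells (2500/well, medium with 2% charcoal/dextran FBS) were treated in agonist mode for 18 h at 37 C, titrated. Beta-lactamase was read by CCF4 ratio after 2 h; normalized to 10 nM T3 (100%) and DMSO, Hill-fitted for EC50 and efficacy.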

[6] = qHTS assay for small molecule antagonists of retinoid X receptor alpha signaling (AID 588546; active means well fitted inhibition curve with a large enough effect in the signal ratio, with a control signal flat, not every such curve was filed as active; the % refers to the signal ratio;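 further: cells stimulated with 9-cis-retinoic acid as agonist; on the % scale 0 is the no-effect control and ±100 the full control effect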); details: HEK293T RXRa-UAS-bla, beta-lactamase ratio, antagonist mode; measured here: W530 green channel, cytotoxicity proxy
In short: (§2)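 Beta-lactamase reporter inhibition, read as CCF4 fluorescence ratio (ex 405, em 460/530 nm) after 2 h at RT. HEK293T UAS-bla cells, 2500/well, were stimulated with 9-cis-RA at 500 or 100 nM final alongside test compound for 18 h at 37 C.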

[7] = molecular target: Retinoic acid receptor RXR-alpha (Homo sapiens) (UniProt P19793); experiment: as above; details: HEK293T RXRa-UAS-bla, beta-lactamase ratio, antagonist mode
Sequence of Retinoic acid receptor RXR-alpha (Homo sapiens) (P19793 whole entry, looked up): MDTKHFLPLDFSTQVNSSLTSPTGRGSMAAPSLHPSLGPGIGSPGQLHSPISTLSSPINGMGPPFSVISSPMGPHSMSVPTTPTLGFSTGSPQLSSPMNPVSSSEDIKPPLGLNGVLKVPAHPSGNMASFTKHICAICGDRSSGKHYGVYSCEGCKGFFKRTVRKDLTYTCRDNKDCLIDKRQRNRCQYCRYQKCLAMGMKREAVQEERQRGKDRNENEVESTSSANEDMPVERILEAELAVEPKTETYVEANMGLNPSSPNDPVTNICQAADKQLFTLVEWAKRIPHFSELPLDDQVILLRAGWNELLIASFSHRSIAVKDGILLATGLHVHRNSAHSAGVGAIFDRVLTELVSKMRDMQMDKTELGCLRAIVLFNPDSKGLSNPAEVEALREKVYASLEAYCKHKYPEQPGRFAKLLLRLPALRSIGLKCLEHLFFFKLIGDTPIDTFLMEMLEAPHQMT
In short: as §2

[8] = qHTS assay for small molecule activators of the p53 signaling pathway (AID 651743; active means well fitted activation curve with a large enough effect in the signal ratio, not every such curve was filed as active; the % refers to the signal ratio; further: series mostly up to about 92 µM; % of control where 0% means no effect); details: HCT-116 p53RE-bla, beta-lactamase FRET ratio, 16 h; activation: stronger effect = higher value
In short: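 Cell-based beta-lactamase reporter (p53 response elements, HCT-116 background). After a 5-hour preincubation, cells received compound for 16 hours at 37 C; substrate development ran 2 hours at room temperature.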

[9] = molecular target: Peroxisome proliferator-activated receptor alpha (Homo sapiens) (UniProt Q07869); experiment: qHTS assay for small molecule agonists of the peroxisome proliferator-activated receptor alpha (PPARalpha) signaling pathway (AID 651778; active means well fitted curve in the direction sought with a large enough effect; an effect the other way counts as inactive or inconclusive; further: % of control where 0% means no effect); details: PathHunter PPARalpha complementation, chemiluminescence, 6 h; max response: stronger effect = higher value
Sequence of Peroxisome proliferator-activated receptor alpha (Homo sapiens) (Q07869 whole entry, looked up): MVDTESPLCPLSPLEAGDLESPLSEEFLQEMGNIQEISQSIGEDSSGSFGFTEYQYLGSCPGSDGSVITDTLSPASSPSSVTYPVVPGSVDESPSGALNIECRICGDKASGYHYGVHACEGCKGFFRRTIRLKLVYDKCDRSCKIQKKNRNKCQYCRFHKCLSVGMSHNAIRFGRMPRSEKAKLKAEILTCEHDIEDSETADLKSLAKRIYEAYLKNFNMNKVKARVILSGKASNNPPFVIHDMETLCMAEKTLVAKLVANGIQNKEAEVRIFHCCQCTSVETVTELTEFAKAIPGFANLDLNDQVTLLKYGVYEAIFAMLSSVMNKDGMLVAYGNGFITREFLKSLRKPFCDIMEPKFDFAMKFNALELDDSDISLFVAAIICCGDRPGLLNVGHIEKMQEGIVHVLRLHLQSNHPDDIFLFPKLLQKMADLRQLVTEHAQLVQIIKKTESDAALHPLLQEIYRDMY
In short: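 Cells plated at 2,000/well and held overnight at 37 C, 5% CO2, then compound added by pin tool for 6 hr; after PathHunter detection reagent and 60 min at room temperature, chemiluminescence from enzyme complementation was read.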

[10] = qHTS assay for small molecule agonists of the antioxidant response element (ARE) signaling pathway measured by Nrf2-dependant transcriptional activity (AID 720636; active means well fitted curve in the direction sought with a large enough effect in the repeat runs; an effect the other way counts as inactive or inconclusive;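 further: HepG2 cells with an ARE-driven luciferase reporter; % of control where 0% means no effect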)
In short: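 In HepG2 cells engineered with an Nrf2-responsive luciferase gene, ARE induction was quantified as luminescence after 16 hr compound treatment at 37 C.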

[11] = qHTS assay for small molecule agonists of the antioxidant response element (ARE) signaling pathway measured by Nrf2-dependant transcriptional activity - cell viability counter screen (AID 720653; active means well fitted curve in the direction sought with a large enough effect in the repeat runs; an effect the other way counts as inactive or inconclusive; further: on the % scale 0 is the no-effect control and ±100 the full control effect); details: ARE-bla HepG2 viability, CellTiter-Glo ATP luminescence, 16 h; max response: stronger effect = lower value
In short: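 ARE-bla HepG2 cells (2,000/well) rested 5 hrs at 37C/5% CO2, then exposed to compounds in DMSO for 16 hrs. Viability was read in the same wells as intracellular ATP by luminescence, 30 min at room temperature after reagent addition.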

[12] = qHTS assay for cell viability of HEK293 cells (AID 743288; active means well fitted curve in the direction sought with a large enough effect; an effect the other way counts as inactive or inconclusive; further: on the % scale 0 is the no-effect control and ±100 the full control effect; nearly all actives have a fitted effect of over 50% in size); details: ATP luminescence (CellTiter-Glo), 18 h; max response: stronger effect = lower value
In short: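 Parental HEK293 cells were seeded at 2,000 cells/well, rested at least 5 h at 37 C, then exposed to compounds in DMSO for 18 h at 37 C. Viability was read as ATP-dependent luciferase luminescence after 30 min at room temperature.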

[13] = qHTS assay for cell viability of the p53RE-bla HCT-116 cell line (AID 743292; active means well fitted curve in the direction sought with a large enough effect; an effect the other way counts as inactive or inconclusive; further: on the % scale 0 is the no-effect control and ±100 the full control effect; nearly all actives have a fitted effect of over 55% in size)
In short: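 Intracellular ATP of p53RE-bla HCT-116 cells measured by luciferase luminescence following 16 h compound incubation at 37 C; DMSO-only wells served as vehicle controls.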

[14] = molecular target: Nuclear receptor subfamily 1 group I member 2 (Rattus norvegicus) (UniProt Q9R1A7); experiment: qHTS assay for small molecule activators of the rat pregnane X receptor (rPXR) signaling pathway (AID 651751; call rule not given here; further: 0% is about no effect); details: rPXR reporter cells, luciferase (One-Glo), 24 h
Sequence of Nuclear receptor subfamily 1 group I member 2 (Rattus norvegicus) (Q9R1A7 whole entry, looked up): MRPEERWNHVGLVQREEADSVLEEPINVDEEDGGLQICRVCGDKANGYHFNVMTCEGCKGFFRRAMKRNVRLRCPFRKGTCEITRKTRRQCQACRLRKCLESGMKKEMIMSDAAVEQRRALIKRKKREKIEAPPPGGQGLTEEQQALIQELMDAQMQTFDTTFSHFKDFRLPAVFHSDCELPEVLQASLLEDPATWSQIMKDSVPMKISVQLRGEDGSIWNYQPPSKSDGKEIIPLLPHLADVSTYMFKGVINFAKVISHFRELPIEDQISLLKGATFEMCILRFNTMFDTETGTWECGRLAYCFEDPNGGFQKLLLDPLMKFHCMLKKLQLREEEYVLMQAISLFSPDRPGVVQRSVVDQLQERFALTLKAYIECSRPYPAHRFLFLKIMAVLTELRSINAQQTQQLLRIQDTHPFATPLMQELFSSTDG

[15] = molecular target: Peroxisome proliferator-activated receptor delta (Homo sapiens) (UniProt Q03181); experiment: qHTS assay for small molecule agonists of peroxisome proliferator-activated receptor delta signaling (AID 588534);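 further: 0% = DMSO basal wells and 100% = positive control agonist at 10 µM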
In short: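 Cells carrying a PPAR-delta beta-lactamase reporter were treated with compounds for 18 h at 37 °C in agonist mode. CCF4 fluorescence was read after 2 h; EC50 and efficacy from Hill fits.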

[16] = molecular target: Vitamin D3 receptor (Homo sapiens) (UniProt P11473); experiment: qHTS assay for small molecule antagonists of vitamin D receptor signaling (AID 588541);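 further: receptor activated by calcitriol during compound treatment; series mostly up to about 77 µM; on the % scale 0 is the no-effect control and ±100 the full control effect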
Sequence of Vitamin D3 receptor (Homo sapiens) (P11473 whole entry, looked up): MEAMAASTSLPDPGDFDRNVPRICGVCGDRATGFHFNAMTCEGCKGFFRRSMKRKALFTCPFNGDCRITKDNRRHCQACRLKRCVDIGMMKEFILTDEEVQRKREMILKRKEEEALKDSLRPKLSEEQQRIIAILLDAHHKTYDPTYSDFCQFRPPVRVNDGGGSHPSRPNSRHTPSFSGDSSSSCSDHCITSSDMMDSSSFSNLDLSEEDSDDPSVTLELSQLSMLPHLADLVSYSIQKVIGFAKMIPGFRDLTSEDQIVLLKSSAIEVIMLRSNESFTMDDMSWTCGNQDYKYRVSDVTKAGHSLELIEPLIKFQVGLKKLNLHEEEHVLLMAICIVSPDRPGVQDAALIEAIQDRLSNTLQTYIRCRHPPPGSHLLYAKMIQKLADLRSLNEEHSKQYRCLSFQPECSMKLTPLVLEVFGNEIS
In short: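 VDR-UAS-bla HEK293T cells (2000/well, 2% charcoal-stripped FBS) were treated with titrated compounds plus 1-alpha,25-dihydroxyvitamin D3 (50 nM or 3 nM final) for 16 h at 37 C. CCF4 beta-lactamase fluorescence was read; Hill fits gave IC50.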

[17] = molecular target: Retinoic acid receptor RXR-alpha (Homo sapiens) (UniProt P19793); experiment: qHTS assay for small molecule agonists of retinoid X receptor alpha signaling (AID 588544);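 further: 0% = DMSO basal wells and 100% = reference agonist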
[18] = qHTS assay for environmental chemicals that activate the Aryl hydrocarbon Receptor (AhR) signaling pathway (AID 651777; active means well fitted curve in the direction sought with a large enough effect; an effect the other way counts as inactive or inconclusive; further: % of control where 0% means no effect; nearly all actives have a fitted effect of over 15% in size); details: 1A2-DRE human hepatoma cells, luciferase, 24 h; activation: stronger effect = higher value
In short: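 Measured luciferase activity, read 30 min after One-Glo addition at room temperature, from human hepatoma cells bearing a dioxin response element–CYP1A2 promoter reporter and exposed to compound for 24 hr at 37 C.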

[19] = molecular target: Vitamin D3 receptor (Homo sapiens) (UniProt P11473); experiment: qHTS assay for small molecule agonists of vitamin D receptor signaling (AID 588543);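 further: 0% = DMSO basal and 100% = reference agonist control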
In short: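 GeneBLAzer VDR-UAS-bla HEK293T cells in 2% charcoal-stripped FBS medium were dosed with compound titrations for 16 h at 37 °C; CCF4 β-lactamase readout (405 nm ex, 460/530 nm em). EC50 and efficacy from Hill fits, normalized to 50 nM calcitriol (100%) and DMSO (0%).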

[20] = qHTS assay for small molecule activators of the nuclear factor-kappa B (NF-kB) signaling pathway (AID 651749; active means well fitted activation curve with a large enough effect in the signal ratio; the % refers to the signal ratio; further: series mostly up to about 77 µM; % of control where 0% means no effect); details: NF-kB-bla ME-180 cells, beta-lactamase FRET ratio, 16 h; activation: stronger effect = higher value
In short: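 Screening used 2,000 ME-180 reporter cells per well exposed to pinned compound (23 nL) or DMSO; after 16 hr at 37C, beta-lactamase expression under NF-kB control was assessed through FRET.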

Sequence of Bile acid receptor (Homo sapiens) (Q96RI1 whole entry, looked up): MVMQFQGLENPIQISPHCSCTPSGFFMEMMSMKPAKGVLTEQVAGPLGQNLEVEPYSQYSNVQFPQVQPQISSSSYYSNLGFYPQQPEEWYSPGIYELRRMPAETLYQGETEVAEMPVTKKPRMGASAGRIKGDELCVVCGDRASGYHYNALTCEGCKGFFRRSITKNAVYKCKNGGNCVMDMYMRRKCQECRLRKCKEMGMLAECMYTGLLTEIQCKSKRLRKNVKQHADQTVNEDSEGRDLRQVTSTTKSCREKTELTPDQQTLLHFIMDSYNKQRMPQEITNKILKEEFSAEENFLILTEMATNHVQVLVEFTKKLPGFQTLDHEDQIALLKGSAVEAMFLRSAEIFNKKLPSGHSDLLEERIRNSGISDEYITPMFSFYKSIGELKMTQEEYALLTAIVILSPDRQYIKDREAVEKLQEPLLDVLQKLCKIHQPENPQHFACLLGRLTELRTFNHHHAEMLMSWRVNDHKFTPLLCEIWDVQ

SMILES | Potency [1] | activation [2] | max response [3] [%] | Potency [4] | Potency [5] | max response [6] [%] | max response [7] | activation [8] | max response [9] | Potency [10] | max response [11] | max response [12] | Potency [13] | max response [14] | outcome [15] | Potency [16] | Potency [17] | activation [18] | outcome [19] | activation [20]
CC(O)CN(CC(C)O)CC(C)O (centres undefined) | inactive | 0.256% (inactive) | -32.2 | inactive | inactive | -0.813 | 3.2% (inactive) | -9.86% (inactive) | -2.83% (inactive) | inactive | -8.2% (inactive) | -4.13% (inactive) | inactive | -0.821% (inactive) |  |  |  |  |  | 
CCCCCCCCCCCC#N | inactive | -2.48% (inactive) | -15.4 | inactive |  | -6.71 | 4.86% (inactive) | 0.106% (inactive) | -0.162% (inactive) | inactive | -0.799% (inactive) |  | inactive | 0.164% (inactive) | inactive | inactive | inactive | 1.84% (inactive) |  | 
CC(C)COP(=O)(OCC(C)C)OCC(C)C | inactive | 4.76% (inactive) | 21.8 | inactive | inactive | -13.9 | 3.45% (inactive) |  | -1.01% (inactive) | inactive | -13.2% (inactive) | -10% (inactive) | inactive | -5.22% (inactive) | inactive | inactive | inactive | -1.96% (inactive) | inactive | -3.3% (inactive)
CCC[CH2][Sn]([CH2]CCC)([CH2]CCC)[CH2]CCC | inactive | 3.44% (inactive) | 0.148 | inactive | inactive | 6.88 | 4.03% (inactive) | -3.46% (inactive) | -1.25% (inactive) | inactive | 1.93% (inactive) | -5.3% (inactive) | inactive | 8.28% (inactive) | inactive | inactive |  | 0.926% (inactive) | inactive | 1.03% (inactive)
O=[N+]([O-])c1ccc(Nc2ccccc2)cc1 | inactive | 0.7% (inactive) |  |  | inactive | -4.45 | -16.2% (inactive) | -0.549% (inactive) | -1.55% (inactive) |  | -13.2% (inactive) | 1.82% (inactive) | inactive |  |  |  |  | 5.27% (inactive) | inactive | 0.166% (inactive)
C[Si](Cn1cncn1)(c1ccc(F)cc1)c1ccc(F)cc1 | 22.4 µM (active) | 2.34% (inactive) |  |  | inactive |  |  | -4.21% (inactive) | -0.864% (inactive) | inactive | -21.1% (inactive) |  | inactive |  |  | inactive |  | 6.54% (inactive) | inactive | 
COc1cccc(C(=O)NN(C(=O)c2cc(C)cc(C)c2)C(C)(C)C)c1C | inactive | 4% (inactive) | -0.516 | inactive | inactive | -5.99 | -0.788% (inactive) | -3.69% (inactive) | 0.438% (inactive) | inactive | 2.48% (inactive) | -4.45% (inactive) | inactive |  | inactive | inactive | inactive | 1.74% (inactive) |  | 
CS(=O)(=O)NC(=O)c1cc(Oc2ccc(C(F)(F)F)cc2Cl)ccc1[N+](=O)[O-] | inactive | -9.24% (inactive) |  |  | inactive | -6.47 | -2.65% (inactive) | -3.62% (inactive) | -2.59% (inactive) | inactive | -2.76% (inactive) | -3.04% (inactive) | inactive | -4.18% (inactive) |  | inactive | inactive |  | inactive | 
Brc1ccc(Br)cc1 | inactive | -2.5% (inactive) | -47.9 | inactive | inactive | -5.87 | 9.56% (inactive) | -8.84% (inactive) | -1.4% (inactive) | inactive | -4.46% (inactive) | -8.04% (inactive) | inactive | -2.46% (inactive) | inactive | inactive | inactive | -0.254% (inactive) | inactive | 
CCC(C)(c1ccc(O)cc1)c1ccc(O)cc1 | inactive | 1.29% (inactive) |  |  | inactive |  |  | -1.26% (inactive) | -1.57% (inactive) | inactive | -14.2% (inactive) | -0.148% (inactive) | inactive | -0.68% (inactive) |  |  | inactive | -1.12% (inactive) |  | -1.76% (inactive)
CCOP(=O)(OCC)Oc1cc(C)nc(C(C)C)n1 | inactive | -3.07% (inactive) | 22.9 | inactive | inactive | 13.6 | 18.7% (inactive) | -7.84% (inactive) | -1.71% (inactive) | inactive | 16.1% (inactive) | 7.77% (inactive) |  | -12.9% (inactive) | inactive |  |  | -0.423% (inactive) |  | 
CCCSP(=O)(OCC)Oc1ccc(Br)cc1Cl (centres undefined) | inactive | 3.54% (inactive) | 5.89 | inactive | inactive |  |  | 3.94% (inactive) | -0.001% (inactive) | inactive | -7.9% (inactive) | -22.2% (inactive) | inactive | 7.3% (inactive) | inactive | inactive | inactive | 3.36% (inactive) | inactive | 0.74% (inactive)
